This is a sample that favours compounds with a hit; in the whole collection about 3.8% have one here.
Mdm2-MdmX inh – inhibitors of human Mdm2-MdmX association, primary screen, cell-based, luminescence, split luciferase, SaOS-2, uHTS | 330,000 tested, 3% active | SaOS-2 split-luciferase Mdm2/MdmX complementation | inhibition, % at 8 µM | AID 485346, 2010 | Protein Mdm4 (Homo sapiens) + E3 ubiquitin-protein ligase Mdm2 (Homo sapiens), …;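 active = inhibition of at least 50% at 8 µM in the primary screen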
Shn3 inh set2 – reduction of Shn3 3'UTR firefly luciferase signal, primary screen, Schnurri-3 inhibitor project, cell-based, Clone20 osteoblasts, set 2; Clone20 osteoblast Shn3 3'UTR firefly luciferase, 24 h; inhibition, % at 12.5 µM; 360,000 tested, 0.52% active;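 active = mean inhibition of at least 75% with every replicate also reaching 75%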
697 NFkB inh – inhibitors of PMA/ionomycin-induced NF-kB reporter, 697 cells, primary screen, B-cell NF-kB inhibitor project, cell-based, luminescence, uHTS | 697 B-cell NF-kB luciferase reporter, 16 h | inhibition, % at 4 µM | 330,000 tested, 0.33% active | AID 435022, 2010; in the data active = inhibition above about 35%
Jurkat NFkB inh – inhibitors of induced NF-kB luciferase reporter, primary screen, TCR NF-kB activation inhibitor project, cell-based, luminescence, uHTS | 330,000 tested, 0.53% active | Jurkat, PMA/ionomycin-induced NF-kB luciferase reporter | inhibition, % at 4 µM; in the data active = inhibition above about 50%
Gli-Sufu antag – Gli-Sufu pathway antagonists, primary screen, luciferase luminescence, Sufu-KO-LIGHT cells, uHTS. Sufu-KO-LIGHT fibroblasts, Gli luciferase reporter luminescence. inhibition, % at 5 µM. 340,000 tested, 0.74% active. AID 588413, 2011;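 active = inhibition above about 55%, limit read from the data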
Mdm2-MdmX conf – Mdm2-MdmX complex disruptors, retested hits, confirmation, luminescence, single concentration; 10,000 tested, 55% active; AID 489028, 2010; inhibition, % at 8 µM; shares compounds with Mdm2-MdmX inh; Mdm2-MdmX binding, luminescent assay; in the data active = inhibition above about 40%
FLuc counter – full-length luciferase signal inhibition, confirmation, counter-screen for Mdm2/MdmX interaction inhibitor project, cell-based, single concentration, SaOS-2; shares compounds with Mdm2-MdmX inh; SaOS-2 full-length luciferase counterscreen, luminescence; inhibition, % at 8 µM; 6,200 tested, 77% active; AID 504607, 2011;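 active = mean inhibition at 8 µM reaching about 37%, which flags the compound as non-specific, limit read from the data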;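 also: p53-null SaOS-2 cells with luciferase driven by a doxycycline-inducible promoter; compound on cells about two nights before reading with doxycycline added after day one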
Hits are given with their value; n = inactive; x = no result given.

SMILES	Mdm2-MdmX inh	Shn3 inh set2	697 NFkB inh	Jurkat NFkB inh	Gli-Sufu antag	Mdm2-MdmX conf	FLuc counter
CCN(CC)c1ccc(S(=O)(=O)N2CCOCC2)cc1NC(=O)CSc1ccccc1	n	n	n	n	n	x	x
COc1ccc2c(c1)c1ccc3c(c1n2C)C(=O)C=CC3=O	93	96	n	n	n	74	58
CCOC(=O)c1cccc(C2=CC(=O)C[C@H](c3ccc(OC)c(OC)c3)C2)c1	n	n	n	n	n	x	x
CC(=O)N1CC(=O)N=C1SCC(=O)Nc1nc(-c2ccccc2)c(-c2ccccc2)s1	57.1	n	n	n	n	n	x
CC1(C)CC(NC(=O)c2sc3cc(Cl)ccc3c2Cl)CC(C)(C)N1	87	n	n	n	n	62	46
Oc1cccc2ccc(/C=C/c3ccccc3Br)nc12	n	n	n	n	n	x	x
O=C(CN1C(=O)/C(=C/c2cccc(Br)c2)SC1=S)N1CCCC1	62	n	n	n	n	76	63
COc1ccc(O)c(C(=O)c2cnc3c(c2)CN(C)C(=O)N3)c1	63	n	n	n	n	41	63
CC(=O)Nc1ccc(-c2ccc3nnc(C)n3n2)cc1	n	n	n	n	n	x	x
COc1ccc(/C=C2/NC(=O)N(Cc3ccccc3F)C2=O)cc1OC	85	n	n	n	n	n	x
CCC(CO)Oc1cc(NCc2ccc(Cl)cc2Cl)c2ncn(C(C)C)c2c1 (centres undefined)	n	n	n	n	n	x	x
CCCN(CCC)CCCNC(=S)Nc1ccc2nc(N3CCCC3)cc(C)c2c1	78	n	n	n	n	45	63
COC(=O)C1=C(C)NC2=C(C(=O)c3ccccc32)C1c1cccc(OC)c1 (centres undefined)	n	n	n	n	n	x	x
Cc1ccc(-c2cc(-c3ccccc3)c(C#N)c(Br)n2)cc1	72	n	n	n	n	n	x
CCc1ccc([C@@H]2C[C@H]3[C@@H](CN2S(=O)(=O)c2ccc(C)cc2)C(=O)C[C@@H](c2ccc(Cl)cc2)N3S(=O)(=O)c2ccc(C)cc2)cc1	x	n	x	x	x	x	x
Cc1nc(N2CCN(C(=O)c3ccco3)CC2)c2c3c(sc2n1)CCCC3	n	n	n	n	n	x	x
COc1ccc(-c2nc3ccc(N4CCCC4)cc3c(=O)[nH]2)cc1OC	52	n	n	n	n	57	56
COc1ccc(-c2sc3cc4c(cc3c2-c2ccc(OCCN3CCOCC3)cc2)OCO4)cc1	n	n	n	n	n	x	x
Cc1ccc(C)c(C(=O)CN2C(=O)c3ccccc3S2(=O)=O)c1	67.5	n	n	n	n	59.5	99.6
CCCSc1nsc(NC(=O)Nc2ccc(F)cc2F)n1	87	n	n	n	n	59	71
Cc1cccc(NC(=O)CN2C(=O)S/C(=C\c3ccccn3)C2=O)c1	84	n	n	n	n	n	x
Cc1cc(C)n(C(=O)/C(C#N)=N/Nc2cc(Cl)cc(Cl)c2)n1	89	n	n	n	n	88	51
Cc1cccc(CS(=O)(=O)c2nnc([C@H](Cc3ccccc3)NC(=O)OC(C)(C)C)o2)c1	97	97	n	n	n	56	54
CC(Sc1ncnc2sc(-c3ccccc3)cc12)C(=O)NCC1CCCO1 (centres undefined)	67.4	n	n	n	n	59.4	91.0
Cc1cccc(NC(=O)c2nc[nH]c2C(=O)N[C@@H](Cc2ccccc2)C(=O)OC(C)(C)C)c1	63.7	n	n	n	n	n	x
SMILES	Mdm2-MdmX inh	Shn3 inh set2	697 NFkB inh	Jurkat NFkB inh	Gli-Sufu antag	Mdm2-MdmX conf	FLuc counter
COc1cccc(NC(=O)Cn2nnc(C(=O)Nc3cc(Cl)ccc3OC)c2N)c1	90	n	n	n	n	49	n
Oc1ccc(Cl)c2cccnc12	x	n	x	x	n	x	x
Cc1ccc(S(=O)(=O)N2C[C@H]3N(C(=O)OC(C)C)N(C(=O)OC(C)C)C[C@H](OC(=O)Nc4cccs4)[C@@]3(O)C2)cc1	x	n	x	x	x	x	x
O=C(Cc1ccsc1)NNC(=O)c1ccccc1O	n	n	n	n	n	x	x
COc1cc(Br)c(/C=C/c2ccc3cccc(O)c3n2)cc1OC	73.6	n	n	n	n	51.6	47.0
COc1ccc(N/C=C/C(=O)c2ccc(OC)c(OC)c2)cc1	n	n	n	n	n	x	x
COc1ccc(S(=O)(=O)N2CCCCCC2)cc1C(=O)Nc1ccc(C(=O)N(C)C)cc1	n	n	n	n	n	x	x
Cc1nn(Cc2c(Cl)cccc2Cl)c(C)c1NC(=O)c1sc2ccccc2c1Cl	53	n	n	n	n	n	x
Cc1ccc(-c2nn3c(C)nnc3c3ccccc23)cc1S(=O)(=O)N(C)CCO	52.9	n	n	n	n	n	x
COc1ccc(C2=Nn3c(nnc3-c3ccccc3F)SC2)cc1OC1CCOC1 (centres undefined)	70	n	n	n	n	63	n
c1ccc(CCNc2nc(-c3ccccn3)nc3ccccc23)cc1	92.8	x	n	n	n	88.9	n
CC(C)CN(C(=O)COC(=O)CNC(=O)c1ccccc1)c1c(N)n(Cc2ccccc2)c(=O)[nH]c1=O	n	n	n	n	n	x	x
Cn1c2ccccc2c2c(C(=O)N3CCN(c4ccccc4)CC3)cn(C3CCCC3)c(=O)c21	n	n	n	n	n	x	x
COc1ccc(C(=O)/C=C/c2cn(CC(O)CN3CCN(C)CC3)c3ccccc23)cc1OC (centres undefined)	50	n	n	n	n	n	x
O=C(Cn1c2ccccc2c(=O)c2ccccc21)N/N=C/c1cc([N+](=O)[O-])ccc1N1CCCCCC1	97.4	n	n	n	n	n	x
CC(C)(C)C(=O)NC(=S)NNC(=O)c1sc2ccccc2c1Cl	74.4	91.4	n	n	n	51.8	37.3
Cc1nc2cc(F)ccc2n1C1CCN(C(=O)c2c(F)cccc2F)CC1	n	n	n	n	n	x	x
O=C1Nc2cc(C(=O)NCCCN3CCCC3)ccc2S/C1=C/c1ccccc1F	58	n	n	n	n	n	x
O=C(CSc1nccc(=O)[nH]1)NC1CCCCCCC1	n	n	n	n	n	x	x

High-throughput results (PubChem)
